Results filed as inconclusive are left out. Calls of active or inactive are those of the source. Calls follow the shape of the dose curve; as a rule, active = well fitted curve in the direction sought with a large enough effect; inconclusive = small, poorly fitted or top-dose-only effect, or another doubt; inactive = no such curve, though single readings can be large; an effect the other way counts as inactive or inconclusive.
How the values were obtained:
[1] = Quantitative High-Throughput drug screen in 47 multiple myeloma cell lines against the NCATS MIPE library collection: ARP1_JJKsccF8 cell viability assay (AID 1918928; also: nearly all actives have a fitted effect of over 40% in size)
Method in brief: (§1)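 Each line was plated at 500 cells/well and treated 48 h with library drugs. Viability came from CellTiter-Glo luminescence relative to DMSO and cell-free medium controls.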

[2] = Quantitative High-Throughput drug screen in 47 multiple myeloma cell lines against the NCATS MIPE library collection: ARD_JJKsccE7 cell viability assay (AID 1918929; also: potency is read from the fitted curve at half-maximal effect)
Method in brief: (§2)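 CellTiter-Glo ATP luminescence gave viability after 48 h compound treatment at 37C of 500 multiple myeloma cells per well. Normalisation used DMSO-only wells as 100% and media-only wells as 0% viability; primary qHTS of approved and investigational drugs.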

[3] = Quantitative High-Throughput drug screen in 47 multiple myeloma cell lines against the NCATS MIPE library collection: KMM1_JCRB cell viability assay (AID 1918960); also: nearly all actives have a fitted effect of over 30% in size
Method in brief: as §1

[4] = Quantitative High-Throughput drug screen in 47 multiple myeloma cell lines against the NCATS MIPE library collection: KHM11_PLB cell viability assay (AID 1918962); also: nearly all actives have a fitted effect of over 35% in size; also: potency is read from the fitted curve at half-maximal effect
Method in brief: (§3)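 Myeloma cells (500 per well) were exposed to MIPE 4.0 compounds by pin transfer and incubated 48 hours at 37C, 5% CO2. Viability was read as ATP by CellTiter-Glo luminescence, normalised to DMSO (100%) and media-only (0%) wells.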

[5] = Quantitative High-Throughput drug screen in 47 multiple myeloma cell lines against the NCATS MIPE library collection: JIM3_ECACC cell viability assay (AID 1918963; also: nearly all actives have a fitted effect of over 35% in size; also: potency is read from the fitted curve at half-maximal effect)
Method in brief: as §3

[6] = Quantitative High-Throughput drug screen in 47 multiple myeloma cell lines against the NCATS MIPE library collection: JIM1_ECACC cell viability assay (AID 1918964; also: potency is read from the fitted curve at half-maximal effect)
Method in brief: as §2

[7] = Quantitative High-Throughput drug screen in 47 multiple myeloma cell lines against the NCATS MIPE library collection: JJN3_DSMZ cell viability assay (AID 1918966; also: nearly all actives have a fitted effect of over 50% in size; also: potency is read from the fitted curve at half-maximal effect)
Method in brief: as §2

[8] = Quantitative High-Throughput drug screen in 47 multiple myeloma cell lines against the NCATS MIPE library collection: H1112_PLB cell viability assay (AID 1918967; also: nearly all actives have a fitted effect of over 30% in size; also: potency is read from the fitted curve at half-maximal effect)
Method in brief: as §2

[9] = Quantitative High-Throughput drug screen in 47 multiple myeloma cell lines against the NCATS MIPE library collection: KMS12BM_JCRB cell viability assay (AID 1918971); also: nearly all actives have a fitted effect of over 35% in size; also: potency is read from the fitted curve at half-maximal effect
Method in brief: (§4)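 Inhibition of cell viability is measured here. Each line was plated at 500 cells per well, treated with MIPE 4.0 drugs, kept 48 hours at 37C, then assayed for ATP content by CellTiter-Glo luminescence.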

[10] = Quantitative High-Throughput drug screen in 47 multiple myeloma cell lines against the NCATS MIPE library collection: KMS12PE_JCRB cell viability assay (AID 1918972); also: nearly all actives have a fitted effect of over 30% in size; also: potency is read from the fitted curve at half-maximal effect
Method in brief: as §2

[11] = Quantitative High-Throughput drug screen in 47 multiple myeloma cell lines against the NCATS MIPE library collection: KMS20_JCRB cell viability assay (AID 1918973); also: nearly all actives have a fitted effect of over 45% in size; also: potency is read from the fitted curve at half-maximal effect
Method in brief: as §2

[12] = Quantitative High-Throughput drug screen in 47 multiple myeloma cell lines against the NCATS MIPE library collection: AMO1_DSMZ cell viability assay (AID 1918927; also: nearly all actives have a fitted effect of over 30% in size; also: potency is read from the fitted curve at half-maximal effect)
Method in brief: as §2

[13] = Quantitative High-Throughput drug screen in 47 multiple myeloma cell lines against the NCATS MIPE library collection: Karpas620_DSMZ cell viability assay (AID 1918959); also: nearly all actives have a fitted effect of over 30% in size; also: potency is read from the fitted curve at half-maximal effect
Method in brief: as §3

[14] = Quantitative High-Throughput drug screen in 47 multiple myeloma cell lines against the NCATS MIPE library collection: Karpas417_ECACC cell viability assay (AID 1918961); settings: Karpas417 myeloma viability, CellTiter-Glo ATP luminescence, 48 h; viability (% of DMSO): at 45.8 µM (top of the series); also: potency is read from the fitted curve at half-maximal effect
Method in brief: as §2

[15] = Quantitative High-Throughput drug screen in 47 multiple myeloma cell lines against the NCATS MIPE library collection: INA6_PLB cell viability assay (AID 1918965; also: nearly all actives have a fitted effect of over 55% in size; also: potency is read from the fitted curve at half-maximal effect)
Method in brief: as §2

[16] = Quantitative High-Throughput drug screen in 47 multiple myeloma cell lines against the NCATS MIPE library collection: KMS27_JCRB cell viability assay (AID 1918970); also: nearly all actives have a fitted effect of over 30% in size; also: potency is read from the fitted curve at half-maximal effect
Method in brief: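 Luminescent ATP read-out (CellTiter-Glo, 5 min at room temperature) after 48 h compound exposure of 500 KMS27_JCRB cells per well; DMSO wells define full viability and media-only wells zero.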

[17] = Quantitative High-Throughput drug screen in 47 multiple myeloma cell lines against the NCATS MIPE library collection: KMS21BM_JCRB cell viability assay (AID 1918974); settings: ATP luminescence, 48 h; viability: at 45.8 µM (top of the series) unless noted; also: potency is read from the fitted curve at half-maximal effect
Method in brief: as §2

[18] = Quantitative High-Throughput drug screen in 47 multiple myeloma cell lines against the NCATS MIPE library collection: MMM1_PLB cell viability assay (AID 1918976); also: potency is read from the fitted curve at half-maximal effect; nearly all actives have a fitted effect of over 35% in size
Method in brief: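 ATP-based CellTiter-Glo luminescence after 48 h drug exposure (37 °C, 5% CO2) of 500 myeloma cells per well. DMSO-only wells set 100% viability, media-only wells 0%; MIPE 4.0 library added by pin tool.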

[19] = Quantitative High-Throughput drug screen in 47 multiple myeloma cell lines against the NCATS MIPE library collection: Karpas25_ECACC cell viability assay (AID 1918968; also: nearly all actives have a fitted effect of over 35% in size; also: potency is read from the fitted curve at half-maximal effect)
Method in brief: as §2

[20] = Quantitative High-Throughput drug screen in 47 multiple myeloma cell lines against the NCATS MIPE library collection: KMS26_JCRB cell viability assay (AID 1918975); also: nearly all actives have a fitted effect of over 45% in size; also: potency is read from the fitted curve at half-maximal effect
Method in brief: as §4

Measured: Potency

CNC(=O)c1ccc2cc(C3(O)CCn4cncc43)ccc2c1 (configuration not stated)
inactive: [1] | [2] | [3] | [4] | [5] | [6] | [7] | [8] | [9] | [10] | [11]

OC[C@H]1O[C@@H](n2cnc3c2NC=NC[C@@H]3O)C[C@H]1O
inactive: [12] | [3] | [14] | [6] | [15] | [10]
active: [13] 14.8 µM | [7] 23.5 µM | [8] 18.7 µM | [16] 13.2 µM | [17] 0.0042 µM | [18] 20.9 µM

CCC(=O)O[C@]1(C(=O)CO)CC[C@H]2[C@@H]3CCC4=CC(=O)CC[C@]4(C)[C@@H]3CC[C@@]21C
inactive: [12] | [13] | [3] | [4] | [5] | [7] | [16] | [10]

C=CCc1ccc(O)c(-c2ccc(O)c(CC=C)c2)c1
active: [12] 23.5 µM | [13] 26.4 µM | [5] 20.9 µM | [15] 18.7 µM | [16] 23.5 µM | [10] 20.9 µM | [11] 23.5 µM

CC1CCC(C(=O)N(c2cc(C#CC(C)(C)C)sc2C(=O)O)C2CCC(O)CC2)CC1 (configuration not stated)
active: [15] 26.4 µM | [7] 18.7 µM
inactive: [12] | [13] | [6] | [16] | [10]

COC(=O)C1=CO[C@@H](O)[C@@H]2C(CO)=CC[C@@H]12
active: [12] 18.7 µM | [13] 23.5 µM | [5] 23.5 µM | [7] 11.8 µM
inactive: [8]

CN(C)Cc1ccc(-c2nc3cccc4c3n2CCNC4=O)cc1
active: [12] 18.7 µM | [13] 23.5 µM | [14] 14.8 µM | [4] 11.8 µM | [5] 20.9 µM | [6] 11.8 µM | [7] 18.7 µM | [8] 20.9 µM | [19] 23.5 µM | [16] 20.9 µM

C[C@]12CC[C@@H]3c4ccc(O)cc4C[C@@H](CCCCCCCCCS(=O)CCCC(F)(F)C(F)(F)F)[C@H]3[C@H]1CC[C@H]2O (some centres not stated)
inactive: [12] | [3] | [5] | [6] | [15] | [8] | [19] | [16]
active: [9] 16.6 µM | [10] 7.43 µM | [18] 18.7 µM

COc1cccc(-c2cc(=O)c3ccccc3o2)c1N
inactive: [13] | [3] | [16]
active: [12] 16.6 µM | [4] 5.26 µM | [5] 3.72 µM | [15] 2.35 µM | [19] 1.66 µM | [11] 7.43 µM

CC=CCC=CCCC(=O)[C@H]1O[C@@H]1C(N)=O
active: [12] 20.9 µM | [2] 26.4 µM | [6] 11.8 µM | [15] 18.7 µM | [7] 16.6 µM | [19] 18.7 µM | [10] 23.5 µM

O=c1cc(-c2cccc3c2Sc2ccccc2S3)oc(N2CCOCC2)c1
active: [12] 16.6 µM | [5] 16.6 µM | [6] 16.6 µM | [8] 20.9 µM | [19] 14.8 µM | [9] 23.5 µM | [10] 16.6 µM | [11] 13.2 µM

O=c1c(-c2ccc(O)cc2)coc2cc(O)ccc12
inactive: [12] | [14] | [5] | [6] | [15] | [8] | [19] | [16] | [10]

Clc1ccc(CCC(Cn2ccnc2)Sc2c(Cl)cccc2Cl)cc1 (configuration not stated)
active: [12] 14.8 µM | [13] 18.7 µM | [19] 16.6 µM | [16] 18.7 µM | [10] 14.8 µM | [17] 23.5 µM | [18] 26.4 µM

O=C(CCc1ccc(O)cc1)c1c(O)cc(O)cc1O[C@@H]1O[C@H](CO)[C@H](O)[C@H](O)[C@H]1O
inactive: [1] | [2] | [13] | [3] | [5] | [8] | [16] | [9] | [10] | [11]

NC(=O)NN=Cc1ccc([N+](=O)[O-])o1
active: [12] 10.5 µM | [13] 18.7 µM | [19] 16.6 µM | [16] 14.8 µM | [17] 5.9 µM
inactive: [8]

COc1cc(O)c2c(c1)C(=O)c1cc(C)cc(O)c1C2=O
not listed: [6] | [7] | [12] | [15] | [17] | [18] | [19]
inactive: all other assays above

Cc1cc(OCCCc2c(C(=O)O)n(Cc3cccnc3)c3c(-c4c(COc5ccc(N6CCN([S+](C)(=O)[O-])CC6)cc5)nn(C)c4C)cccc23)cc(C)c1Cl
active: [15] 18.7 µM | [7] 26.4 µM | [9] 26.4 µM | [10] 6.62 µM | [20] 20.9 µM
inactive: [12] | [16]

— PubChem BioAssay (NCATS)
